# Measured values from PubChem BioAssay.
# Activity calls are given as the source filed them. Unless noted, no stated cut-off is given here; in the data, active means inhibition above about 30%; inactive means the rest.
# Columns and labels:
# [1] = reduced viability of SK-BR-3 breast cancer cells – cell-based, 24 h, human, pilot screen (AID 572;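 active means viability at or below 10% of carrier control in both of two separate runs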;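 further: compound exposure lasted between 18 and 24 h rather than exactly 24 h; 100% = carrier-treated control wells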); conditions: SK-BR-3 viability, CellTiter-Glo luminescence, at 10 µM, stronger effect = lower value
# [2] = HUVEC growth inhibition – cell-based, human, primary screen (AID 575;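 active means viability at or below 30% in both replicate assays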;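 further: 100% = median of untreated cell wells with 0.1% DMSO on each plate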); conditions: HUVEC proliferation, CellTiter-Glo luminescence, 72 h; at 10 µM; stronger effect = lower value
# [3] = H69AR cell proliferation blockers – human, duplicate replicates, primary screen (AID 580;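 active means viability at or under a set limit in both replicates, limit being median viability minus 3 SD, cut at about 48% in these data, passing the limit was not always enough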;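 further: 100% = mean luminescence of untreated wells and 0% = no signal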); conditions: H69AR lung tumor cells viability, ATP luminescence, 72 h; at 10 µM; stronger effect = lower value
# [4] = MRP1 drug-resistance reversers in H69AR cells – cell-based, doxorubicin co-treatment, pilot screen (AID 601;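 active means viability loss from added drug above about 55%, and viability with drug at most 40%, in both replicates, limit read from the data, passing the limit was not always enough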); conditions: CellTiter-Glo, 72 h, at 10 µM; for differential viability (reversal): stronger effect = higher value
# [5] = yeast transport mutant growth inhibition pilot in 384-well plates, post-Golgi transport modulator project (AID 636; in the data active means inhibition above about 31%); conditions: absorbance 615 nm, about 18 h, stronger effect = higher value
# [6] = growth suppression of yeast trafficking mutant, preliminary HTS, modulators of trafficking downstream of Golgi apparatus project, 1536-format plate, OD 615 nm (AID 637); conditions: yeast transport mutant growth, absorbance 615 nm, 18 h; stronger effect = higher value
# [7] = H69AR cells + 2 uM doxorubicin, measured here: viability with 2 uM doxorubicin, stronger effect = lower value
# [8] = H69AR cells, compound alone cytotoxicity
Structure (SMILES),viability [1],viability [2],viability [3],differential viability (reversal) ([4]; H69AR cells + 2 uM doxorubicin),"viability [4, 7] [%]","viability [4, 8] [%]",inhibition [5],inhibition [6]
COc1ccc(OC)c(NC(=O)CSc2nnc(-c3ccco3)n2-c2ccccc2)c1,59% (inactive),83% (inactive),90.4% (inactive),5.04% (inactive),85.4,90.4,-6.3% (inactive),3.45% (inactive)
CCCCN1CN(S(=O)(=O)c2cccs2)c2nc3ccccc3nc21,97% (inactive),109% (inactive),83.7% (inactive),-5.09% (inactive),88.8,83.7,-10.1% (inactive),-4.18% (inactive)
O=C(Nc1ccc(NC(=O)C2CC2)cn1)c1ccccc1Cl,101% (inactive),98.7% (inactive),98.5% (inactive),7.09% (inactive),91.4,98.5,-2.13% (inactive),-2.91% (inactive)
Cc1sc2nc3n(c(=O)c2c1C)NC(=O)CC3,104% (inactive),86.3% (inactive),94% (inactive),5.63% (inactive),88.4,94,-4.79% (inactive),1.82% (inactive)
O=C(NCc1ccco1)c1cc2cc3ccc(Cl)cc3nc2o1,90% (inactive),21.4% (active),2.59% (active),-0.39% (inactive),2.98,2.59,-0.65% (inactive),0% (inactive)
COCCn1c(-c2ccco2)nc2nc3ccccc3nc21,99.5% (inactive),99.1% (inactive),77.3% (inactive),-2.21% (inactive),79.6,77.3,-8.27% (inactive),3.28% (inactive)
COC(=O)c1cccc(NC(=O)CN2CCN(Cc3ccccc3)CC2)c1,56% (inactive),105% (inactive),90.5% (inactive),-2.89% (inactive),93.4,90.5,-5.34% (inactive),-0.36% (inactive)
O=C(CSc1ncn[nH]1)NC1CC2CCC1C2 (stereo unspecified),94% (inactive),103% (inactive),98% (inactive),-22.4% (inactive),120,98,-5.34% (inactive),-1.82% (inactive)
COc1cc(NC(=O)c2cccs2)cc(OC)c1,72% (inactive),95.4% (inactive),97.7% (inactive),13.6% (inactive),84,97.7,-2.97% (inactive),-8.18% (inactive)
CCc1cn([C@H]2C[C@H](O)[C@@H](CO)O2)c(=O)[nH]c1=O,120% (inactive),93.2% (inactive),85.9% (inactive),9.33% (inactive),76.6,85.9,-0.26% (inactive),7.5% (inactive)
Cc1cc(C(C)(C)C)cc(C)c1CC1=NCCN1,120% (inactive),86.3% (inactive),89.9% (inactive),7.59% (inactive),82.3,89.9,-2.73% (inactive),-4.5% (inactive)
COc1ccc(-c2ccc(-c3nnn(CC(C)=O)n3)cc2)cc1,118% (inactive),105% (inactive),76.9% (inactive),3.31% (inactive),73.6,76.9,-4.16% (inactive),-9.02% (inactive)
Cc1[nH]nc2c1C(=O)CCC2,105% (inactive),117% (inactive),101% (inactive),4.79% (inactive),96.3,101,0.68% (inactive),-0.18% (inactive)
COc1ccc2c(C)nc(Nc3nc(C)cc(C)n3)nc2c1,84% (inactive),114% (inactive),87.3% (inactive),-6.58% (inactive),93.9,87.3,-6.08% (inactive),0% (inactive)
COc1cccc(CC(=O)Nn2c(C)nc3ccccc3c2=O)c1,83% (inactive),115% (inactive),99.3% (inactive),11.8% (inactive),87.5,99.3,-3.07% (inactive),-5.27% (inactive)
COc1ccc(OC)c(S(=O)(=O)N2CCC(C(=O)NCc3ccccc3OC)CC2)c1,101% (inactive),97.5% (inactive),103% (inactive),-0.525% (inactive),103,103,0.55% (inactive),-4.03% (inactive)
O=C(c1ccccc1)c1ccc(N2CCNCC2)cc1,129% (inactive),96.4% (inactive),84.5% (inactive),-5.36% (inactive),89.9,84.5,-2.05% (inactive),6.91% (inactive)
